High-throughput results (PubChem)
Gal4-VP16 FLuc = VP16 counterscreen qHTS for inhibitors of ROR gamma transcriptional activity; AID 2546, 2010; Potency, µM (doses to about 53.6 µM), for inactives: at the top dose activity, negative = inhibition, usual class: inhibitors; Drosophila S2 Gal4-VP16 UAS-luciferase, luminescence, 20 h; actives 3.5% (n = 310,000);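 note: Gal4-VP16 expression switched on by copper sulfate through the metallothionein promoter; potency is the fitted concentration of half-maximal effect; nearly all actives have a fitted effect of over 50% in size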
DT40 TDP1 no CPT = qHTS for Inhibitors of human tyrosyl-DNA phosphodiesterase 1 (TDP1): qHTS in cells in absence of CPT; DT40 Tdp1-/- hTDP1 cells, no CPT, ATP luminescence, 48 h; Potency, µM (series often up to 46.2 µM), without a hit: at the top dose activity change, negative = growth inhibition, hits mostly inhibitors; actives 15% (n = 420,000); note: potency is the fitted concentration of half-maximal effect; nearly all actives have a fitted effect of over 55% in size
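Growth of hTDP1-complemented DT40 Tdp1-knockout cells is measured by ATP luminescence after at least 48 hr compound exposure at 37 °C, with DMSO substituting for the 20 nM CPT used in the parallel screen.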
RORg inh = qHTS for inhibitors of ROR gamma transcriptional activity; Nuclear receptor ROR-gamma (Mus musculus), P51450; Drosophila S2 Gal4-RORgamma UAS-luciferase reporter, 20 h; Potency, µM (series often up to 53.6 µM), without a hit: at the top dose activity change, negative = inhibition, usual class: inhibitors; actives 5.4% (n = 310,000); note: potency is the fitted concentration of half-maximal effect; nearly all actives have a fitted effect of over 60% in size
Target sequence (P51450 whole entry, looked up, the tested form may be a part): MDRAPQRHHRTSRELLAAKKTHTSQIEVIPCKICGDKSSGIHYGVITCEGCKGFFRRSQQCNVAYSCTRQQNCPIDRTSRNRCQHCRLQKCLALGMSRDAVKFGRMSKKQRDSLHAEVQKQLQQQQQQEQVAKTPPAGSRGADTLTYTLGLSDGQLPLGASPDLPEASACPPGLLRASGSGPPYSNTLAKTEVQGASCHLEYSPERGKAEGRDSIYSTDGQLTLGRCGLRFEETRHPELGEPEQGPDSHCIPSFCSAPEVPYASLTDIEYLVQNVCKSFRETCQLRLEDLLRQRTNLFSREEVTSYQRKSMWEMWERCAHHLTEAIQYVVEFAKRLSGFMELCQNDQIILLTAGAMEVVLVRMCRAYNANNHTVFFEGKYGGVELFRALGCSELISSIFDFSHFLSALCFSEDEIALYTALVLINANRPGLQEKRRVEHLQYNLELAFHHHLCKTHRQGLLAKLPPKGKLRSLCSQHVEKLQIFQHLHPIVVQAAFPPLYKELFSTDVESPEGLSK
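In this cell-based reporter format, copper sulfate (700 uM final) drives Gal4–ROR gamma fusion expression from a metallothionein promoter in Drosophila Schneider cells; compounds preincubated 1 hr, reporter read after 20 hr at ambient temperature.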
TDP1 cell CPT = qHTS for Inhibitors of human tyrosyl-DNA phosphodiesterase 1 (TDP1): qHTS in cells in presence of CPT | chicken DT40 Tdp1-/-;hTDP1 cells + 20 nM CPT, ATP luminescence, 48 h | Potency, µM (top dose mostly 46.2 µM), for the others: top-dose activity change, negative = growth inhibition, most hits filed as inhibitors | actives 12% (n = 420,000) | AID 686979, 2013; note: potency is the fitted concentration of half-maximal effect; nearly all actives have a fitted effect of over 55% in size
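Chicken DT40 Tdp1-/- cells complemented with human TDP1, 400 cells/well, exposed to compounds plus 20 nM camptothecin for at least 48 h at 37 C; viability read as ATP content by CellTiter-Glo luminescence.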
IL-1B inflam inh = qHTS for Inhibitors of Inflammasome Signaling: IL-1-beta AlphaLISA Primary Screen; THP-1 LPS/ATP IL-1B secretion, AlphaLISA, 16 h; stronger effect = lower value; AID 743279, 2014; actives 4.7% (n = 360,000); activity change, % at 57.5 µM; in the data active = activity change below about -50%; inconclusive = mostly about -30% to -49%
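Secreted IL-1B measured by AlphaLISA bead assay after 16 h compound exposure of THP-1 cells; compounds (final up to 57.5 uM) added 1 h before LPS (250 ng/mL) and ATP (1.25 mM) stimulation; lower signal means less secretion.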
LDHA block = qHTS assay for inhibitors of human lactate dehydrogenase | activity change, % (values are at about 110 or 230 µM) | purified LDHA, NADH/diaphorase-resazurin fluorescence; stronger effect = lower value | actives 0.15% (n = 480,000) | L-lactate dehydrogenase A chain (Homo sapiens), P00338; in the data active = activity change below about -30%; inconclusive = mostly about -25% to -30%;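 note: plate controls were DMSO wells for no effect and wells without enzyme for full effect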
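Resorufin fluorescence (ex540/em590), read at 0 and 20 min after diaphorase/resazurin addition, reports the NADH left after a 5 min room-temperature reaction of 2 nM human LDH5 with 0.06 mM NADH and 0.2 mM pyruvate.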
Active calls of the source: *; ? = inconclusive; / = not tested or not shown; ! = a repeat was not active. The list is not random: actives were taken first. Their share in the collection is about 18%. Unless noted, calls come from the whole dose curve; as a rule, active = well fitted curve in the direction sought with a large enough effect; inconclusive = small, poorly fitted or top-dose-only effect, or another doubt; inactive = no such curve, though single readings can be large; an effect the other way counts as inactive or inconclusive. Unless noted, % is set by controls: 0 for no effect and ±100 for the full control effect.

SMILES	Gal4-VP16 FLuc	DT40 TDP1 no CPT	RORg inh	TDP1 cell CPT	IL-1B inflam inh	LDHA block
COc1ccc(C2C=C(c3ccccc3)Nc3nc(NS(=O)(=O)c4ccccc4)nn32)cc1 (stereo not drawn)	/	?	/	?	/	-10.5
CC(=O)N(C)c1ccc(N=NC2C(=O)N(C(N)=S)N=C2C)cc1 (stereo not drawn)	2µM*	-5.0%	1µM*	-18.2%	-1.7	0.9
Cc1nc2nc(SCc3ccccc3)nn2c(C)c1C	/	?	/	?	8.2	-3.9
COc1cc(CN2CCCCCC2c2ccccc2Cl)ccc1OCC(N)=O (stereo not drawn)	/	/	/	/	/	7.7
COc1cccc(C(=O)NCCc2csc(-c3cccc(F)c3)n2)c1OC	/	?	/	?	/	-1.8
O=c1cc(CN2CCN(Cc3cccc(C(F)(F)F)c3)CC2)nc2ccc(Br)cn12	/	/	/	/	/	-6.1
COc1ccc2nc(-n3ncc4c3NC(=O)CC4c3cc(OC)c(OC)c(OC)c3)sc2c1 (stereo not drawn)	/	/	/	/	/	6.3
CC(=O)C(C(c1ccccc1)c1c[nH]c2ccccc12)[N+](=O)[O-] (stereo not drawn)	2.5%	5.8µM*	6.6%	6.51µM*	27.8	0.2
O=C(c1ccc(Cl)cc1)N1CCC(O)(CSc2ccc(Cl)cc2Cl)CC1	-12.6%	?	3.6%	16.4µM*	-20.3	1.8
O=C1Nc2ccccc2C1=Nc1cccc(Cl)c1	-9.7%	-16.9%	2.3%	-11.5%	0.9	8.4
C=CCNc1nc(Nc2ccc([N+](=O)[O-])cc2)nc(OC)n1	8.0%	?	1.6%	-3.4%	-19.0	0.6
Cc1cccc(OCC(=O)NCc2ccc3c(c2)CCN3C(=O)c2ccc(Cl)cc2)c1	/	-5.0%	/	-3.9%	/	-1.0
COP(=O)(OC)c1nc(-c2cccc([N+](=O)[O-])c2)oc1NCc1ccc(F)cc1	/	/	/	/	/	7.8
CCOC(=O)c1c(C)oc2c1cc(NS(=O)(=O)c1ccc(C)cc1)c1ccccc12	/	20.6µM*	/	?	/	7.8
COc1ccc(-c2nc3cc(C)ccc3cc2CN(C(=O)c2cc(C)nn2C)C2CC2)cc1OC	/	20.6µM*	/	?	/	/
COc1ccc(NC(=O)/C=C\C(=O)N(c2ccc(C(C)C)cc2)C(C(=O)NCc2ccco2)c2ccc(F)cc2)cc1 (stereo not drawn)	/	?	/	18.4µM*	/	0.2
O=C(Cn1c(=O)oc2cccnc21)Nc1ccccc1Oc1ccc(Cl)cc1Cl	-4.1%	-17.4%	-4.5%	-3.5%	-71.2*	-4.3
CC(C)(C)c1ccc(C(=O)NC(Nc2cccc(Cl)c2)C(Cl)(Cl)Cl)cc1 (stereo not drawn)	/	/	/	/	/	5.9
CCOC(=O)c1c(-c2ccc(C)o2)csc1NC(=O)CN(C)CC(=O)Nc1ccc(C)cc1	?	?	12.6µM*	?	30.0	2.2
CC(C)C(=O)N1CCN(c2ccc(NC(=O)c3ccc([N+](=O)[O-])o3)cc2)CC1	?	11.6µM*	-6.5%	2.06µM*	-104.0*	17.3
COc1cc(SC#N)ccc1N=Cc1c(C)[nH]n(-c2ccc(C)cc2C)c1=O	?	14.6µM*	?	20.6µM*	-97.4*	1.1
Cc1cc(C(=O)Nc2ccc(I)cc2)c(C)o1	/	/	/	/	/	8.3
COc1ccc(/C=C2/CCc3ccccc3C2=O)cc1OC	?	?	?	?	-98.7*	0.4
CCN1CCN(Cc2ccc(NC(=O)c3cc(NC(=O)c4cncc(-c5ccc(C#N)cc5)c4)cc(OC)c3)cc2C(F)(F)F)CC1	3.55µM*	2.59µM*	2.82µM*	2.31µM*	-58.6*	-8.6
COc1c(/C=C2\SC(=Nc3ccccc3Cl)NC2=O)cccc1[N+](=O)[O-]	-4.4%	-23.1%	?	-6.2%	-13.4	-0.6
SMILES	Gal4-VP16 FLuc	DT40 TDP1 no CPT	RORg inh	TDP1 cell CPT	IL-1B inflam inh	LDHA block
COc1ccccc1/C=C/CN1CCC(n2nccc2NC(=O)CCc2ccccc2)CC1	?	11.6µM*	25.2%	14.6µM*	-28.3	-0.9
COc1ccc(-c2cc(C(=O)NCCO)c3ccccc3n2)cc1	/	/	/	/	/	-3.7
Cc1c(C(=O)NCc2ccc3c(c2)OCCO3)sc(=O)n1Cc1ccc2c(c1)OCO2	/	?	/	?	-8.3	-2.7
CN(C)S(=O)(=O)N1CCC(Oc2cccc(C(=O)NC3CCCCCC3)c2)CC1	?	14.6µM*	42.3%	18.4µM*	1.1	-7.2
Cc1ccc(S(=O)(=O)NCc2ccccc2NS(=O)(=O)c2ccc(C)cc2)cc1	/	?	/	?	8.4	1.8
CC(C)(C)OC(=O)CNC(=O)c1[nH]cnc1C(=O)NCC(=O)OCc1ccccc1	5.7%	?	?	?	14.1	0.8
CC(C)CC1NC(=O)N(CC(=O)Nc2cccc(Br)c2)C1=O (stereo not drawn)	/	10.1%	/	-6.1%	0.0	-8.7
COc1cccc(Cn2nnc3c(=O)[nH]c(C4CCN(C(=O)c5ccccc5Cl)CC4)nc32)c1	/	?	/	?	/	-9.3
COc1ccccc1N=C1SC(C(=O)Nc2cccc(Cl)c2Cl)C(N)=C1C(N)=O (stereo not drawn)	-0.4%	3.26µM*	16.2%	2.91µM*	-22.7	-1.3
Cc1ccc(C(=O)Nc2cccc(CCC(=O)N(C)C)c2)cc1	/	/	/	/	/	6.0
Cc1ccc(CNC(=O)c2nn(C)c3c2CSc2ccc(C)cc2-3)cc1	/	?	/	?	/	-6.3
COc1ccccc1CN1CCC(n2nccc2NC(=O)CCCc2ccccc2)CC1	5.7%	?	10.6%	14.6µM*	?	0.7
CC(=O)c1ccc(S(=O)(=O)NCC2(N3CCOCC3)CCCCC2)cc1	/	-21.2%	/	-15.0%	-8.0	0.7
COc1ccc2[nH]c(=O)c(CN(C3CCCCC3)C(c3nnnn3Cc3ccco3)C(C)C)cc2c1 (stereo not drawn)	1.9%	?	0.8%	11.6µM*	-93.2*	7.0
CCOC(=O)c1cc(-c2ccccc2)sc1NC(=O)CCN1CCC(C)CC1	/	/	/	/	/	2.0
O=C(O)CNS(=O)(=O)c1cccc(Br)c1	/	/	/	/	/	-1.2
COc1ccc(OCc2nc(-c3ccc(OC)c(OC)c3)no2)cc1	/	?	/	16.4µM*	/	-4.3
Cc1ccc(-c2nnc(SCC(=O)N3CCOCC3)nc2-c2ccc(C)cc2)cc1	-1.9%	?	11.0%	20.6µM*	-7.3	-1.2
CCn1c(CNc2ccc(F)cc2)nnc1SCC(=O)N1CCCc2ccccc21	-8.0%	?	?	-25.8%	-24.8	-0.4
O=C(N/N=C/c1cc(Br)ccc1O)Nc1ccccc1	11.2µM*	?	2.51µM*	?	-96.9*	-2.0
CC(C)C(=O)Nc1nc2c(ncn2C2CC(O)C(CO)O2)c(=O)[nH]1 (stereo not drawn)	-0.8%	?	-9.7%	-28.4%	-11.3	-11.4
COC(=O)C(Cc1ccc(O)cc1)NC(=O)c1nn(C)c(=O)c2ccccc12 (stereo not drawn)	/	/	/	/	/	-3.6
CC1CN(CC(=O)Nc2nc(-c3ccc(Cl)cc3)cs2)CC(C)O1 (stereo not drawn)	/	23.1µM*	/	?	?	-4.9
